KDM4E inh: qHTS Assay for Inhibitors of Human Jumonji Domain Containing 2E (JMJD2E); Lysine-specific demethylase 4E (Homo sapiens), B2RXH2; JMJD2E catalytic domain, FDH-coupled NADH fluorescence (FDH is formaldehyde dehydrogenase); Potency, µM (doses to about 57.1 µM), most hits filed as inhibitors; hit rate 1.6% among 230,000; AID 2147, 2009; active = well fitted inhibition curve with a large enough effect, not every such curve was filed as active; inconclusive = small, poorly fitted or top-dose-only effect, or another doubt; inactive = no such curve, though single readings can be large or run the other way; note: nearly all actives have a fitted effect of over 50% in size
Target sequence (B2RXH2 1-337 limits assumed): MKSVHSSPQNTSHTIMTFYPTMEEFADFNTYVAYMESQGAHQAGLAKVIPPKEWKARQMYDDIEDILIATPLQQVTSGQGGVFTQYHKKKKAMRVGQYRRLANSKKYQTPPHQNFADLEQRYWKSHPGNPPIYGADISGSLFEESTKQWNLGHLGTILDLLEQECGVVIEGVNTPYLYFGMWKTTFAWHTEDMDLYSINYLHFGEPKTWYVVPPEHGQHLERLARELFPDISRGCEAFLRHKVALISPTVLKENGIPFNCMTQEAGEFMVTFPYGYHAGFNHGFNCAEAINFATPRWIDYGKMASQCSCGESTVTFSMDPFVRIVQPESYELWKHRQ
RGS12 GoLoco inh: qHTS Assay for Inhibitors of RGS12 GoLoco Motif Activity (Red Fluorophore); Gai1:RGS12 GoLoco peptide FP, rhodamine, 10 min; hit rate 0.44% among 230,000; Potency, µM (top dose mostly 61.6 µM), actives largely listed as inhibitors; active = well fitted inhibition curve with a large enough effect, not every such curve was filed as active; inactive = no such curve, though single readings can be large or run the other way; note: nearly all actives have a fitted effect of over 30% in size
HTT cytoprotect: qHTS Multiplex Assay to Identify Dual Action Probes in a Cell Model of Huntington: Cytoprotection (ATP) | hit rate 0.14% among 230,000 | AID 1471, 2008 | Potency, µM (doses to about 56.4 µM), hits mostly activators | PC12 HTT-Q103 induced, cytoprotection, ATP luminescence, 40 h; note: nearly all actives have a fitted effect of over 45% in size
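PC12 cells with ecdysone-inducible HTT exon 1 Q103-GFP, induced with 100 nM tebufenozide and co-treated with library compounds in a dose series (1536-well, 1500 cells/well). Cytoprotection read as ATP content by ATPlite luminescence.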
Coupling enz: qHTS Assay for Inhibitors of Fructose-1,6-bisphosphate Aldolase from Giardia Lamblia: Coupling assay counterscreen; coupling enzyme system counterscreen, AmpLite Red fluorescence; activity change, negative = inhibition, % at 58.2 µM, hits read low; hit rate 0.67% among 290,000; AID 2472, 2010; in the data active = activity change below about -30%
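Coupling enzymes only (glyceraldehyde-3-phosphate) + compound, at 57.5 uM final, 10 min RT; add substrate/coupling/AmpLite Red mix, 20 min RT; fluorescence ex 525/em 598 nm. Actives flag coupling-system interference.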
VDR inh: Inhibitors of the vitamin D receptor (VDR): qHTS | hit rate 0.93% among 400,000 | Potency, µM, hits mostly inhibitors | Vitamin D3 receptor (Homo sapiens), P11473 | VDR-SRC2-3 peptide fluorescence polarization, 2 h
Target sequence (P11473 whole entry, looked up): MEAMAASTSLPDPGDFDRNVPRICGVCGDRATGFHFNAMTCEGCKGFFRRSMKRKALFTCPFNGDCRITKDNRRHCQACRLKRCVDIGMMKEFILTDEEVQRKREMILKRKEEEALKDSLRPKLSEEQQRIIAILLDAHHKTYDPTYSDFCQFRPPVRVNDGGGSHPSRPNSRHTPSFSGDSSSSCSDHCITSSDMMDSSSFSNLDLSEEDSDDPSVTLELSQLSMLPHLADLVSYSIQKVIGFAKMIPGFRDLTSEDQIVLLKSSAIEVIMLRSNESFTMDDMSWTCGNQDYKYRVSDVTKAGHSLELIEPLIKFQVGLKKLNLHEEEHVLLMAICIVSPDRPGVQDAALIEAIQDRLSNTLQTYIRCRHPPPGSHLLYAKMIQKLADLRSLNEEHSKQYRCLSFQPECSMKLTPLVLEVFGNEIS
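Inhibition of the VDR/SRC2-3 peptide interaction is quantified by fluorescence polarization. Compounds (23 nl, pintool) incubate with the reagents for 2 hours at ambient room temperature.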
HttQ103 aggreg: qHTS Multiplex Assay to Identify Dual Action Probes in a Cell Model of Huntington: Aggregate Formation (GFP). PC12 HttQ103-GFP aggregates, Acumen cytometry, 40 h. AID 1688, 2009. hit rate 1.1% among 220,000. Potency, µM (highest dose often 46.1 µM), actives largely listed as inhibitors; note: nearly all actives have a fitted effect of over 60% in size
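Inducible Q103 Huntingtin exon 1–GFP PC12 line, 1500 cells/well in phenol red free DMEM with 5% equine and 5% calf serum. Tebufenozide 100 nM induced expression; compounds titrated; aggregates quantified by cytometry.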
Numbers stand for hits; . = inactive; ? = inconclusive; / = not tested or not shown; ! = not active in a repeat; [ ] = dose if it differs, or a comment. Most compounds without a hit are left out; they make up all but 2.3% or so of the library. Unless noted, calls come from the whole dose curve; as a rule, active = well fitted curve in the direction sought with a large enough effect; inconclusive = small, poorly fitted or top-dose-only effect, or another doubt; inactive = no such curve, though single readings can be large; an effect the other way counts as inactive or inconclusive.

SMILES	KDM4E inh	RGS12 GoLoco inh	HTT cytoprotect	Coupling enz	VDR inh	HttQ103 aggreg
C=C(C)[C@H]1[C@H]2OC(=O)[C@@H]1[C@]1(O)C[C@H]3O[C@]34C(=O)O[C@H]2[C@@]14C	.	.	.	.	.	/
CC(C)=C[C@H]1[C@@H](C(=O)OCc2cc3c(cc2Cl)OCO3)C1(C)C	/	.[14.2 µM]	.[10 µM]	/	/	/
Cc1cc(C=C2C(=O)NC(=S)NC2=O)c(C)n1-c1ccc2c(c1)OCO2	.	.	.[10 µM]	.	71µM	.
CCOP1(=S)Oc2cc3c(cc2C(C(=O)OC)(C(F)(F)F)O1)OCO3 (stereo not drawn)	.	.	.	.	79µM	.
CC(C)c1cc2c(c(O)c1O)[C@]1(C(=O)O)CCCC(C)(C)C1CC2 (stereo partly drawn)	12.6µM	.	.	.	44.7µM	/
C=C1C(=O)O[C@@H]2C[C@@H](C)[C@H]3C=CC(=O)[C@]3(O)C[C@@H]12	.	.	.[10 µM]	.	.	.[9.22 µM]
NC1(P(=O)(O)O)CCCCC1	/	.[14.2 µM]	.[10 µM]	/	/	/
O=[N+]([O-])c1ccc(N2CCCCCC2)c2nonc12	/	/	/	.	.	/
Cc1cc2nc3c(=O)[nH]c(=O)nc-3n(C[C@H](O)[C@H](O)[C@H](O)COP(=O)(O)OP(=O)(O)OC[C@H]3O[C@@H](n4cnc5c(N)ncnc54)[C@H](O)[C@@H]3O)c2cc1C	/	/	.	/	.	?
C=CCc1cc(C=C2C(=O)N(C)C(=O)N(C)C2=O)cc(OCC)c1OCc1ccccc1	.	.	/	.	?	.
O=Cc1cn(Cc2ccc([N+](=O)[O-])cc2)c2ccccc12	.	.	.[10 µM]	.	.	.
CCN(CC)CCCCN1c2ccccc2Oc2ccc(Cl)cc21	/	/	/	.	?	/
C1=C(c2c[nH]c3ccccc23)CCNC1	25.1µM	/	.	.	/	.
Nc1ccccc1Cl	/	50.1µM	.	/	.	/
O=Cc1cn(Cc2ccccc2[N+](=O)[O-])c2ccccc12	.	.	/	.	.	14.1µM
Cc1ccc2nc3sc(=O)sc3nc2c1	/	/	/	.	8.91µM	/
NCCCC[C@H](NC(=O)[C@H](Cc1ccccc1)NC(=O)[C@H](CCCN=C(N)N)NC(=O)[C@@H](N)Cc1ccc(O)cc1)C(N)=O	/	.	.	/	.	/
O=[N+]([O-])c1ccc(NCc2ccccc2)c2nonc12	.	3.16µM	.	.	.	?
C=CCc1cc(C=C2C(=O)NC(=O)NC2=O)cc(OC)c1OCc1ccc(C(=O)O)cc1	?	.	.	.	89.1µM	.
CCCCC/C=C\C/C=C\CCCCCCCC(=O)NCCO	.	.	.	.	?	/
C[C@H]1[C@@H](O)[C@@H](C)/C=C\C=CCC\C=C/C=C\C=C/C=C[C@@H](O[C@H]2O[C@@H](C)[C@@H](O)[C@@H](N)[C@@H]2O)C[C@@H]2O[C@@](O)(C[C@@H](O)[C@H]2C(=O)O)C[C@@H](O)[C@@H](O)CC[C@@H](O)C[C@@H](O)C[C@@H](O)CC(=O)O[C@H]1C	.	.	.	.	.	/
Cc1c2ccncc2c(C)c2c1[nH]c1ccccc12	12.6µM	.	.	-30.3!	.	.
O=C(N/N=C/C1C(=O)NC(=S)N(c2ccccc2)C1=O)c1cc(Br)c(O)c(Br)c1 (stereo not drawn)	22.4µM	.	.	.	39.8µM	.
O=C1NC(=O)N(c2ccccc2)C(=O)/C1=C\C=C\c1ccccc1	4µM	.	.[10 µM]	.	?	.[9.22 µM]
CC[C@@H]1[C@@H]2C[C@H]3[C@H]4N(C)c5ccccc5[C@@]45C[C@@H]([C@@H]2[C@@H]5O)N3[C@H]1O	.	.	.	.	.	.
SMILES	KDM4E inh	RGS12 GoLoco inh	HTT cytoprotect	Coupling enz	VDR inh	HttQ103 aggreg
COC(=O)[C@H]1C(=O)[C@H](C(=O)OC)[C@@H]2CC[C@H]1N2C	/	.[14.2 µM]	.[10 µM]	/	/	/
c1ccc(-c2ccncc2)cc1	/	/	/	/	.	/
CCN1C[C@]2(C)CC[C@H](O)[C@@]34[C@@H]5C[C@@H]6[C@@H](OC)C[C@@](O)(C5[C@H]6O)[C@@H](C[C@@H]23)[C@@H]14	.	.	/	/	/	/
C/C=C1/C[N@@+]2(C)CC[C@]34C(=C(C=O)[C@H]1C[C@H]32)Nc1ccccc14	/	6.31µM	.	/	?	/
C=CCOC(=O)COc1cc(C)cc2oc(=O)c3c(c12)CCC3	?	.	.	.	.	.
CN1CCC(c2c[nH]c3ccccc23)C1 (stereo not drawn)	22.4µM	.	.[10 µM]	.	.	.[9.22 µM]
CN1CCN(c2ncc3ncc(=O)n(C)c3n2)CC1	/	.	?	.	.	/
CC1=C2C(=COC(C)C2C)C(=O)C(C(=O)O)=C1O (stereo not drawn)	.	.	.	-35.5	?	/
Cc1nccc2c1[nH]c1ccccc12	?	.	.[1.9 µM]	.	.	/
Cc1cccc(N2C(=O)NC(=O)/C(=C\c3cc(C)n(-c4sc5c(c4C#N)CCCC5)c3C)C2=O)c1C	.	.	.[10 µM]	.	15.8µM	5.01µM
CCCN(CCC)CCc1ccc(O)c(O)c1	20µM	.	.	/	.	/
COP(=S)(OC)Oc1nc(Cl)c(Cl)cc1Cl	/	/	/	.	4.47µM	/
CC(C)c1cc2c(c(O)c1O)[C@@]1(C(=O)O)CCCC(C)(C)[C@@H]1CC2	/	.	/	-43.3	20µM	/
O=c1[nH]sc2cc(F)ccc12	.	.	?	.	7.08µM	.
CC(C)c1ccc(-n2c(O)c(/C=N/NC(=O)c3ccccc3O)c(=O)[nH]c2=S)cc1	?	.	.[10 µM]	.	.	.[9.22 µM]
NC(=S)/N=C/c1c(O)[nH]c(=O)[nH]c1=O	?	.	.	.	.	.
Fc1ccc(CN2CCN(c3ccc(Cl)cc3)CC2)cc1	.	.	.	.	.	.
O=C1NC(=O)C(=Cc2ccccc2Oc2ccc(F)cc2)C(=O)N1	.	.	.	.	50.1µM	.
OCCCc1ccc(O)c(O)c1	?	.	.[10 µM]	.	.	.[9.22 µM]
COc1cc2c(cc1OC)-c1c(OC)c(OC)c(OC)c3ccnc(c13)C2=O	.	.	/	.	.	11.2µM
O=[N+]([O-])C(Br)(CO)CO	/	.	.	/	5.62µM	.
Cc1cccc(CN2CCN(c3ccc(Cl)cc3)CC2)c1	22.4µM	.	.[10 µM]	.	.	.
CN1C(=O)CCS(=O)(=O)[C@@H]1c1ccc(Cl)cc1	.	.	.	.	.	/
CN(C)c1ccc(-[n+]2c(-c3ccccc3)cc(-c3ccccc3)cc2-c2ccccc2)cc1	.	.	.	.	.	1.1µM
CN(C)c1ccc(N=O)cc1	/	.	.	/	/	/
N#Cc1ccc(CN2CC3(CCNCC3)C2)cc1	/	.	?	.	.	/
CC(C)(Cl)[N+](=O)[O-]	/	.	.	/	.	/
Cn1c(=O)c2c(nc(N/N=C/c3c(O)n(-c4ccccc4)c(=S)[nH]c3=O)n2C)n(C)c1=O	25.1µM	.	.[10 µM]	.	.	.
CCCC[N+]12C3CC(C(CC)[C@H]1O)[C@@H]1C(O)C4(C[C@@H]12)c1ccccc1N(C)C34 (stereo partly drawn)	.	.	.	.	.	/
